Compound activity from PubChem.
NFkB SMM = binds human NF-kappa-B p105 on microarray; actives 1.3% (n = 17,000); Small molecule microarray, anti-His fluorescence binding; calls only;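 active means spot fluorescence over background significantly raised, with a chance value under 7% in all four replicate spots of the compound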;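 further: probe protein is his-tagged human p50 processed subunit at 1 µg/ml; raw spot fluorescence signals with no normalization applied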
p53 mut binder = mutant p53 (human) binding; small molecule microarray binding, anti-GST fluorescence; calls only; actives 0.4% (n = 17,000); AID 624136;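 active means compounds whose four printed spots each glow above background more than chance allows, each with a p-value under 7%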
STAT3 binder = binds human STAT3 on microarray; AID 624138; Small molecule microarray, His-STAT3 binding, anti-His fluorescence; P40763; actives 0.2% (n = 17,000); calls only;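 active means compounds whose four printed spots each show fluorescence over background unusually high for their array block, chance value under 7%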
Myc binder = c-Myc (human) binding; P01106; small molecule microarray, His-c-Myc binding, anti-His fluorescence; calls only; actives 1.5% (n = 17,000);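 active means spot fluorescence over background with P-value below 7% in all four replicate spots, showing protein binding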;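 further: score is binary with 100 for all four spots passing and 0 otherwise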
Target sequence (P01106 whole entry, looked up): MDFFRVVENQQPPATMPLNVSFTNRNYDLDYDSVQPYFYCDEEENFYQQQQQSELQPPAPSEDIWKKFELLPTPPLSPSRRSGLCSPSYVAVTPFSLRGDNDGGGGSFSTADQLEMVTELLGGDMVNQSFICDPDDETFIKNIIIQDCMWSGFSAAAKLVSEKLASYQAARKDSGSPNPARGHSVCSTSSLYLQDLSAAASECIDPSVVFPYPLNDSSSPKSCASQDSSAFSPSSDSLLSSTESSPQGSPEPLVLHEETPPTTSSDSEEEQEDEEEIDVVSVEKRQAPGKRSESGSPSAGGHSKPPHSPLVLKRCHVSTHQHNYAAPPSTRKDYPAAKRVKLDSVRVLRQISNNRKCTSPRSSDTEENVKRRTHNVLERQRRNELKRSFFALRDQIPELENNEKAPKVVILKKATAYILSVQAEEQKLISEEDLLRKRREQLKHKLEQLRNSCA
Active calls of the source: *. Only some compounds are listed: those with a hit (about 2.4% of all), similar ones and a draw of the others.

How did C[C@H](CO)N1C[C@H](C)[C@@H](CN(C)CC2CCCCC2)OCCCC[C@H](C)Oc2ccc(NC(=O)Nc3cccc4ccccc34)cc2C1=O do in these assays?
NFkB SMM: active; p53 mut binder: inactive; STAT3 binder: inactive; Myc binder: inactive

How did C[C@H]1CN([C@@H](C)CO)C(=O)c2cccc(NC(=O)Nc3ccc(C(F)(F)F)cc3)c2O[C@@H]1CN(C)C(=O)NC1CCCCC1 do in these assays?
NFkB SMM: inactive; p53 mut binder: inactive; STAT3 binder: active; Myc binder: inactive

What do the screens show for `COC(Cc1nc2ccccc2s1)C(=O)O` (centres undefined)?
NFkB SMM: inactive; p53 mut binder: inactive; STAT3 binder: inactive; Myc binder: active

Results for C[C@@H]1CN([C@@H](C)CO)C(=O)c2cc(NC(=O)Nc3ccc4c(c3)OCO4)ccc2O[C@@H]1CN(C)CC1CCCCC1 ?
NFkB SMM: inactive; p53 mut binder: inactive; STAT3 binder: inactive; Myc binder: inactive

What do the screens show for `COc1ccc(NC(=O)CCCN2C(=O)c3ccccc3C2=O)c(OC)c1`?
NFkB SMM: inactive; p53 mut binder: inactive; STAT3 binder: inactive; Myc binder: inactive

How did CN(CC(=O)O)S(=O)(=O)c1ccc2c(c1)OCCO2 do in these assays?
NFkB SMM: inactive; p53 mut binder: inactive; STAT3 binder: inactive; Myc binder: inactive

How did c1ccc2c(c1)[nH]c1nc(SCCN3CCCCC3)nnc12 do in these assays?
NFkB SMM: inactive; p53 mut binder: inactive; STAT3 binder: inactive; Myc binder: active

How did C[C@@H]1CCCCO[C@@H](CN(C)C(=O)CCC(F)(F)F)[C@H](C)CN([C@@H](C)CO)C(=O)c2cc(NC(=O)CCC(F)(F)F)ccc2O1 do in these assays?
NFkB SMM: active; p53 mut binder: inactive; STAT3 binder: inactive; Myc binder: active

Results for Cc1nnc(SCC(=O)Nc2cccc(I)c2)s1 ?
NFkB SMM: inactive; p53 mut binder: inactive; STAT3 binder: inactive; Myc binder: inactive

How did C[C@@H]1CN([C@H](C)CO)C(=O)c2cc(NC(=O)Nc3ccc4c(c3)OCO4)ccc2O[C@H]1CN(C)CC1CCCCC1 do in these assays?
NFkB SMM: inactive; p53 mut binder: inactive; STAT3 binder: inactive; Myc binder: inactive

How did N#Cc1c(-c2ccccc2)nc(SCCN2C(=O)c3ccccc3C2=O)[nH]c1=O do in these assays?
NFkB SMM: inactive; p53 mut binder: inactive; STAT3 binder: inactive; Myc binder: inactive

How did CCCN(C)C[C@@H]1OCCCC[C@@H](C)Oc2ccc(NC(=O)Nc3cccc4ccccc34)cc2C(=O)N([C@H](C)CO)C[C@@H]1C do in these assays?
NFkB SMM: active; p53 mut binder: inactive; STAT3 binder: inactive; Myc binder: active

How did Cc1ccc(S(=O)(=O)NC(=O)CSc2nc3ccccc3s2)cc1 do in these assays?
NFkB SMM: inactive; p53 mut binder: inactive; STAT3 binder: inactive; Myc binder: active

What do the screens show for `Cn1nnnc1SCCNC/C=C/c1ccccc1`?
NFkB SMM: inactive; p53 mut binder: inactive; STAT3 binder: inactive; Myc binder: active

How did C[C@H](CO)N1C[C@H](C)[C@@H](CN(C)S(=O)(=O)c2ccccc2)OCCCC[C@H](C)Oc2ccc(N(C)C)cc2C1=O do in these assays?
NFkB SMM: inactive; p53 mut binder: active; STAT3 binder: inactive; Myc binder: inactive

What do the screens show for `Cc1ccc(OCC(=O)Nc2cc(Cl)ccc2N2CCOCC2)c(C)c1`?
NFkB SMM: inactive; p53 mut binder: inactive; STAT3 binder: inactive; Myc binder: inactive

Results for CN(CC(=O)O)S(=O)(=O)c1cc(Cl)ccc1Cl ?
NFkB SMM: active; p53 mut binder: inactive; STAT3 binder: inactive; Myc binder: active

Results for Cc1ccc(NC(=O)CCCC(=O)Nc2ccc(C)c(C)c2)cc1C ?
NFkB SMM: inactive; p53 mut binder: inactive; STAT3 binder: inactive; Myc binder: inactive

Results for Cc1ccc(-c2cc3ccccn3c2C(=O)CSc2nnc(C)s2)cc1 ?
NFkB SMM: inactive; p53 mut binder: inactive; STAT3 binder: inactive; Myc binder: active

How did CC1CCCC2=CC(OC2=O)C(C)(C)CCC1=O (centres undefined) do in these assays?
NFkB SMM: inactive; p53 mut binder: inactive; STAT3 binder: inactive; Myc binder: inactive

How did CC(C)NC(=O)Nc1cccc2c1O[C@H](CN(C)Cc1ccccc1)[C@H](C)CN([C@@H](C)CO)C2=O do in these assays?
NFkB SMM: inactive; p53 mut binder: inactive; STAT3 binder: inactive; Myc binder: inactive

What do the screens show for `COc1ccc(C(=O)CSc2ncnc3sc4c(c23)CCCC4)cc1`?
NFkB SMM: inactive; p53 mut binder: inactive; STAT3 binder: inactive; Myc binder: inactive

How did Cc1ccc(S(=O)(=O)NC(Cc2c[nH]c3ccccc23)C(=O)O)cc1 (centres undefined) do in these assays?
NFkB SMM: inactive; p53 mut binder: inactive; STAT3 binder: inactive; Myc binder: inactive

Results for COC(=O)c1cc(C)sc1NC(=S)NC(C)c1cn(C)nc1C (centres undefined) ?
NFkB SMM: inactive; p53 mut binder: inactive; STAT3 binder: inactive; Myc binder: inactive

What do the screens show for `C[C@@H]1CN([C@@H](C)CO)C(=O)c2cc(NC(=O)Nc3ccc(F)cc3)ccc2O[C@@H](C)CCCCO[C@H]1CN(C)C(=O)Nc1cccc2ccccc12`?
NFkB SMM: inactive; p53 mut binder: inactive; STAT3 binder: inactive; Myc binder: inactive

What do the screens show for `COc1cc2c(cc1OC)CN(C(=O)[C@H]1[C@@H]3C(=O)O[C@@H](c4ccccc4)[C@@H](c4ccccc4)N3[C@@H](c3ccccc3OCCO)[C@]13C(=O)Nc1ccc(C#CC4=CCCCC4)cc13)CC2`?
NFkB SMM: active; p53 mut binder: inactive; STAT3 binder: inactive; Myc binder: inactive
